Measurements as given in PubChem BioAssay (EPA / NIEHS).
Values joined by “and” are separate entries in the source; they are usually repeats but may differ in a detail not shown here. Identical values can stand only once. Records with an inconclusive call do not appear. More than one record can exist for a structure, and the calls need not agree. Active and inactive are the calls of the source. How the source made its calls, unless noted: active means hit-call score of the fitted dose curve at least 0.9, where 1 is the maximum; inconclusive means response in the unintended direction; inactive means score below 0.9.

Tests used:
[1] = tested on: Sodium/Iodide Symporter (NIS), SLC5A5 (gene 6528); test: CPHEA_Stoker_NIS_Inhibition_RAIU: CPHEA's Radioactive Iodide Uptake (RAIU) Assay for Sodium/Iodide Symporter (NIS) Inhibition, Stoker and Laws Labs (AID 2283841)
Method in brief: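 Iodide uptake through human NIS is measured in an engineered HEK293T line. Cells take up 125I (329pM final) for 2 hours at room temperature alongside chemicals at 0.001–100uM. Retained radioactivity is counted, and the signal is expressed against DMSO controls.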

[2] = CPHEA_Stoker_NIS_Cytotoxicity: Cytotoxicity Assessment for CPHEA's Radioactive Iodide Uptake (RAIU) Assay for Sodium/Iodide Symporter (NIS) Inhibition, Stoker and Laws Labs (AID 2283897);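 on AC50: active means loss of ATP signal versus DMSO meaning cytotoxicity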
Method in brief: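 ATP luminescence (Cell Titer Glo) measured viability, with loss of signal normalized to DMSO controls. Cells: hNIS-HEK293T-EPA, seeded 40 hours prior. Dosing: 0.001–100uM, 2 hours, room temperature, uptake buffer pH 7.4.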

[3] = target: Estrogen receptor (Homo sapiens) (UniProt P03372); test: ATG_hERa_XSP2: Attagene TRANS-FACTORIAL Multi-Species (XSP2) HepG2 Assay for human Estrogen Receptor (ERa) (AID 2283827)
Chain of Estrogen receptor (Homo sapiens) (P03372 whole entry, looked up, the tested form may be a part): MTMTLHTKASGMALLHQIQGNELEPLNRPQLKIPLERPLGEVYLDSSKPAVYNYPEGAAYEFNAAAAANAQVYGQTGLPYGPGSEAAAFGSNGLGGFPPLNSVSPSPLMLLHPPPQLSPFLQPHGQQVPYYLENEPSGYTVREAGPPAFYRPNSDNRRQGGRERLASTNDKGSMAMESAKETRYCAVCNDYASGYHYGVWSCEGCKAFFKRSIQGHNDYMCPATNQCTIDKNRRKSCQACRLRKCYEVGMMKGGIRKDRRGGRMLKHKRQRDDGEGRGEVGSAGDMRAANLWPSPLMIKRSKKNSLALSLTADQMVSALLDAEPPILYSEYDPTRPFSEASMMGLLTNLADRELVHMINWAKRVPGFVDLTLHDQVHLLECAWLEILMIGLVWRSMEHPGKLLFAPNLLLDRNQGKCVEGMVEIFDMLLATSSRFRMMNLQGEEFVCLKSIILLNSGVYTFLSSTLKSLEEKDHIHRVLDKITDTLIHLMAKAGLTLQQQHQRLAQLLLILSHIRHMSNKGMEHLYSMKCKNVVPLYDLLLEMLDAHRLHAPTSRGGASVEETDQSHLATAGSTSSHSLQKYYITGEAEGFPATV
Method in brief: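 Trans-activation of exogenous human ERa-Gal4 chimera read in HepG2 as reporter transcript after 24 h exposure; medium included 3 nM 6-alpha-fluorotestosterone and 1.5 nM norgestrel. Quantified by RT-PCR with capillary electrophoresis, positive-direction fitting against DMSO.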

[4] = tested on: frog Estrogen Receptor (ER2), gene 100174814; test: ATG_frER2_XSP2: Attagene TRANS-FACTORIAL Multi-Species (XSP2) HepG2 Assay for frog Estrogen Receptor (ER2) (AID 2283828)
Method in brief: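 Cells were transfected with reporter constructs under GAL4-UAS control, dosed with chemicals for 24 h, then lysed for RNA; the frog ER2-driven reporter mRNA was quantified by capillary electrophoresis of labeled PCR fragments, with activity fitted upward from DMSO.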

[5] = target: Peroxisome proliferator-activated receptor gamma (Homo sapiens) (UniProt P37231); test: ATG_hPPARg_XSP2: Attagene TRANS-FACTORIAL Multi-Species (XSP2) HepG2 Assay for human Peroxisome Proliferator-activated Receptor gamma (PPARg) (AID 2283829);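 further: actives raise reporter mRNA above DMSO so AC50 reflects PPARg activation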
Chain of Peroxisome proliferator-activated receptor gamma (Homo sapiens) (P37231 whole entry, looked up, the tested form may be a part): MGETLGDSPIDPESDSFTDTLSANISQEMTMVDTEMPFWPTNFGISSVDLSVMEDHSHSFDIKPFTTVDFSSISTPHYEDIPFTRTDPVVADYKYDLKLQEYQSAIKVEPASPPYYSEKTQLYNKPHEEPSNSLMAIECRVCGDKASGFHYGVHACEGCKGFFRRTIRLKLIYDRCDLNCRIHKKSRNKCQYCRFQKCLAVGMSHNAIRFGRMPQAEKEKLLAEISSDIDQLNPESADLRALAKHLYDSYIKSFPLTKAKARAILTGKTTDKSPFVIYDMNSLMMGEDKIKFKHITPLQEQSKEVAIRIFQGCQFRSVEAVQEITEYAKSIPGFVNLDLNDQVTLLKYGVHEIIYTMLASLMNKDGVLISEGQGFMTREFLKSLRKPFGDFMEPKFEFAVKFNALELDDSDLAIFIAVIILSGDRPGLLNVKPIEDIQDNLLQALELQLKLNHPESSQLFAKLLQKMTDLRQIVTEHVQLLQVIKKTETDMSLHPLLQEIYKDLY
Method in brief: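 Human HepG2 cells carried transiently transfected Gal4 reporter units and were treated with chemical for 24 h alongside androgen-receptor stimulants (3 nM 6-alpha-fluorotestosterone, 1.5 nM norgestrel). Reporter transcripts were detected by RT-PCR with capillary electrophoresis, analysed in the positive direction against DMSO.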

[6] = target: mouse Peroxisome Proliferator-activated Receptor gamma (PPARg), Pparg (gene 19016) (UniProt P37238); test: ATG_mPPARg_XSP2: Attagene TRANS-FACTORIAL Multi-Species (XSP2) HepG2 Assay for mouse Peroxisome Proliferator-activated Receptor gamma (PPARg) (AID 2283830);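 further: hits are gains in reporter mRNA above DMSO so AC50 marks activation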
Chain of mouse Peroxisome Proliferator-activated Receptor gamma (PPARg), Pparg (gene 19016) (P37238 whole entry, looked up, the tested form may be a part): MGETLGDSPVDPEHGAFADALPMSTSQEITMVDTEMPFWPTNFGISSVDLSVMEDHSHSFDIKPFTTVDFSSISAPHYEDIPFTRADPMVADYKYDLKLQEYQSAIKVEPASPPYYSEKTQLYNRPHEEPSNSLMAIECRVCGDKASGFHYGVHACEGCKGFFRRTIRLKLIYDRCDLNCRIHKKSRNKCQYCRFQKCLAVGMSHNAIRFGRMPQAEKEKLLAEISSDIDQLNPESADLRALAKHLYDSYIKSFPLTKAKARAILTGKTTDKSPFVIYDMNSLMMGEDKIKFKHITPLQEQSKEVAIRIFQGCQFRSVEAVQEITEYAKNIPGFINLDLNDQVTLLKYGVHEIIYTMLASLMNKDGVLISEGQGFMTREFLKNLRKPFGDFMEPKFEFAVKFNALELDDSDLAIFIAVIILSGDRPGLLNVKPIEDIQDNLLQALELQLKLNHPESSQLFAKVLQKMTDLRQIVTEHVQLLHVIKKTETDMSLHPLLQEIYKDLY
Method in brief: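 Multiplexed TRANS reporter readout: after 24 h chemical exposure of transfected HepG2 cells (with 3 nM 6-alpha-fluorotestosterone, 1.5 nM norgestrel present), RNA reverse-transcribed, amplified, 6-FAM-labelled and resolved by capillary electrophoresis; mouse PPARg-Gal4 induction scored against DMSO.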

[7] = target: Nuclear receptor subfamily 1 group I member 2 (Mus musculus) (UniProt O54915); test: ATG_mPXR_XSP2: Attagene TRANS-FACTORIAL Multi-Species (XSP1) HepG2 Assay for mouse Pregnane X Receptor (PXR) (AID 2283831)
Chain of Nuclear receptor subfamily 1 group I member 2 (Mus musculus) (O54915 whole entry, looked up): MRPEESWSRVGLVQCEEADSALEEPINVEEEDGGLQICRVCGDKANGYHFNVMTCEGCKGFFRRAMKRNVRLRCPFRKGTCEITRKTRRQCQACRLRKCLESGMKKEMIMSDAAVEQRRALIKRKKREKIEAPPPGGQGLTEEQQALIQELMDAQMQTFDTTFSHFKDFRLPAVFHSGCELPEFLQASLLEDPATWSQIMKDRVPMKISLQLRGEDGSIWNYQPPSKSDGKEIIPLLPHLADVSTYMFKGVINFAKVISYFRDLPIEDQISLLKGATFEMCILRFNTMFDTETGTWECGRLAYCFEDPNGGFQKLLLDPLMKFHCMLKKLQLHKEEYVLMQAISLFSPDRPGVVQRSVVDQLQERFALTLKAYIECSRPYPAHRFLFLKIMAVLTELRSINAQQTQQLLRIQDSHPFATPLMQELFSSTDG
Method in brief: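 Fluorescence signals from capillary electrophoresis of RT-PCR-amplified reporter mRNA give the readout, gain-of-signal versus DMSO. Transfected HepG2 cells, 24 h dosing, medium contained 3 nM 6-alpha-fluorotestosterone and 1.5 nM norgestrel.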

[8] = target: zebrafish Thyroid Hormone Receptor alpha (TRa), thraa (gene 30670) (UniProt Q98867); test: ATG_zfTRa_XSP2: Attagene TRANS-FACTORIAL Multi-Species (XSP1) HepG2 Assay for zebrafish Thyroid Hormone Receptor alpha (TRa) (AID 2283832);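 further: actives raise zebrafish TRa-Gal4 reporter transcript above DMSO baseline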
Chain of zebrafish Thyroid Hormone Receptor alpha (TRa), thraa (gene 30670) (Q98867 whole entry, looked up, the tested form may be a part): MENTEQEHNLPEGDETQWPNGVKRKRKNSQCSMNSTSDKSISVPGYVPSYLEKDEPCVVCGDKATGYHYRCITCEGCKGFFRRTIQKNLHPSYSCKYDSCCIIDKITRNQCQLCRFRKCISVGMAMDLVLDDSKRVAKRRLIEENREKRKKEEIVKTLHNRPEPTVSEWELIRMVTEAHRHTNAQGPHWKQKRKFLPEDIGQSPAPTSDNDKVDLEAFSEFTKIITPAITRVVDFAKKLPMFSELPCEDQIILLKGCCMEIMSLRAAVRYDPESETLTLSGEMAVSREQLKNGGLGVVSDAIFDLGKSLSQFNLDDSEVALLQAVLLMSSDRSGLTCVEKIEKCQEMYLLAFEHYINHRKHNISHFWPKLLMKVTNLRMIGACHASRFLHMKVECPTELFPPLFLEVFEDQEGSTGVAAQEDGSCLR
Method in brief: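 Multiplexed TRANS reporter format in HepG2; the medium also contained 3 nM 6-alpha-fluorotestosterone and 1.5 nM norgestrel. Reporter mRNA after 24 h read by RT-PCR and capillary electrophoresis, scored as induction over DMSO.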

[9] = tested on: zebrafish Peroxisome Proliferator-activated Receptor gamma (PPARg), gene 557037; test: ATG_zfPPARg_XSP2: Attagene TRANS-FACTORIAL Multi-Species (XSP2) HepG2 Assay for zebrafish Peroxisome Proliferator-activated Receptor gamma (PPARg) (AID 2283833);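 further: reporter mRNA from a zebrafish PPARg GAL4 chimera measured by RT-PCR and capillary electrophoresis; actives increase reporter signal over DMSO so AC50 reflects activation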
Method in brief: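 HepG2, transient MRTU transfection, 24 h compound; zfPPARg-GAL4 reporter mRNA by RT-PCR + capillary electrophoresis; gain-of-signal vs DMSO.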

[10] = tested on: turtle Thyroid Hormone Receptor, alpha (TRa), gene 101949057; test: ATG_trTRa_XSP2: Attagene TRANS-FACTORIAL Multi-Species (XSP1) HepG2 Assay for turtle Thyroid Hormone Receptor, alpha (TRa) (AID 2283834);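 further: hits raise reporter mRNA over the DMSO baseline so AC50 marks activators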
Method in brief: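 Multiplexed TRANS reporter assay; HepG2 carrying NR-Gal4 constructs treated 24 h. mRNA of the GAL4-UAS reporter quantified via labelled RT-PCR fragments on a genetic analyzer, vs DMSO negative control.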

[11] = ATG_M_61_XSP2: Attagene TRANS-FACTORIAL Multi-Species (XSP2) HepG2 Assay for M61 Transcription Factor (Internal Marker) (AID 2283835; active means hit-call score of the fitted dose curve at least 0.9, where 1 is the maximum; inactive means score below 0.9;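 further: reporter mRNA of an internal background marker read by RT-PCR and capillary electrophoresis; active means a rise in signal above the DMSO baseline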)
Method in brief: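 Transient MRTU transfection of human HepG2; 24 h chemical dosing with 3 nM 6-alpha-fluorotestosterone + 1.5 nM norgestrel added for AR stimulation. RNA isolated, RT, PCR, FAM-labelled, HpaI cut, CE read. Positive direction vs DMSO.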

[12] = target: zebrafish Thyroid Hormone Receptor beta (TRb), thrb (gene 30607) (UniProt Q9PVE4); test: ATG_zfTRb_XSP2: Attagene TRANS-FACTORIAL Multi-Species (XSP1) HepG2 Assay for zebrafish Thyroid Hormone Receptor beta (TRb) (AID 2283836)
Chain of zebrafish Thyroid Hormone Receptor beta (TRb), thrb (gene 30607) (Q9PVE4 whole entry, looked up): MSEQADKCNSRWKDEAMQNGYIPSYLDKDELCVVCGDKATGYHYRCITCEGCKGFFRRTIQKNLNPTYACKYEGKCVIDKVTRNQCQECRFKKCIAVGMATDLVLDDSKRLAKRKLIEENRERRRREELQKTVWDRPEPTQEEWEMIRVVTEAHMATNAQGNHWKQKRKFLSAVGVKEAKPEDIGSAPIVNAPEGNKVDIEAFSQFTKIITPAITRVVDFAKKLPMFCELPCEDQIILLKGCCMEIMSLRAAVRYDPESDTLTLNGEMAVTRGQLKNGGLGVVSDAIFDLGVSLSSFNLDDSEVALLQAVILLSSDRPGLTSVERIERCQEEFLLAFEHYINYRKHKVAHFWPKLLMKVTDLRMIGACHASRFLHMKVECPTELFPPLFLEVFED
Method in brief: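 Multiplexed trans-activation in HepG2 cells, 24 h treatment, with reporter mRNA read by RT-PCR and capillary electrophoresis. Gain-of-signal against DMSO.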

[13] = target: human Thyroid hormone Receptor alpha (TRa), THRA (gene 7067) (UniProt P10827); test: ATG_hTRa_XSP2: Attagene TRANS-FACTORIAL Multi-Species (XSP2) HepG2 Assay for human Thyroid hormone Receptor alpha (TRa) (AID 2283838)
Chain of human Thyroid hormone Receptor alpha (TRa), THRA (gene 7067) (P10827 whole entry, looked up, the tested form may be a part): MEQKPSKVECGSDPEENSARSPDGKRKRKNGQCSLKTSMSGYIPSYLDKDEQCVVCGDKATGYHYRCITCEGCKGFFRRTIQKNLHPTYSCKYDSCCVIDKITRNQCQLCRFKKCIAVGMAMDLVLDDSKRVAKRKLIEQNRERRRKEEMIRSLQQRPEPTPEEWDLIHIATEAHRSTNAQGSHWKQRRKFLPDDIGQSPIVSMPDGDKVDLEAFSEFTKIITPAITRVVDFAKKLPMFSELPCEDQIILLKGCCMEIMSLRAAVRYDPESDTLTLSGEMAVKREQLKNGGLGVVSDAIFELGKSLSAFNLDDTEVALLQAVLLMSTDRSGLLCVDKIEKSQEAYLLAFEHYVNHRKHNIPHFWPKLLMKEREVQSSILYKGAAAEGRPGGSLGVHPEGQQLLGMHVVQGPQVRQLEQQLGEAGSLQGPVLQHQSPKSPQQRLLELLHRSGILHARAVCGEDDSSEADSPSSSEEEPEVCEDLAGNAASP
Method in brief: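 Gain-of-signal in reporter mRNA, relative to DMSO, after 24 h dosing of transfected HepG2; quantitation by RT-PCR fragment analysis on capillary electrophoresis.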

[14] = target: frog Thyroid hormone Receptor alpha (TRa), thra-a (gene 397942) (UniProt P15204); test: ATG_frTRa_XSP2: Attagene TRANS-FACTORIAL Multi-Species (XSP2) HepG2 Assay for frog Thyroid hormone Receptor alpha (TRa) (AID 2283839)
Chain of frog Thyroid hormone Receptor alpha (TRa), thra-a (gene 397942) (P15204 whole entry, looked up, the tested form may be a part): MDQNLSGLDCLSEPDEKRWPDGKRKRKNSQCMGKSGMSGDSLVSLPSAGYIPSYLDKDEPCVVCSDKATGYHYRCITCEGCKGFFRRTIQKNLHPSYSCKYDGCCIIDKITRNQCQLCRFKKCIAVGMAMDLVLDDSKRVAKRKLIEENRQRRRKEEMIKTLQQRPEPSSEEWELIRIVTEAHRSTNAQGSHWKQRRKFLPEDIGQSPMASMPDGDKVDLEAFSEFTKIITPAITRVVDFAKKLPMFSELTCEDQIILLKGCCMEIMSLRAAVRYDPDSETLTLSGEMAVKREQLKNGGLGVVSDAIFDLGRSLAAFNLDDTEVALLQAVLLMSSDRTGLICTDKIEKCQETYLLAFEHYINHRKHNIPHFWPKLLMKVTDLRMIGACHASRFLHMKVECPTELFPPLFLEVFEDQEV
Method in brief: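 Chimeric frog TRα-GAL4 activity in human liver cells measures reporter transcript induction 24 h post-dose. Detection uses RT-PCR, HpaI-digested labelled products and fluorescence capillary electrophoresis; DMSO serves as negative control.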

[15] = target: human Thyroid hormone Receptor beta (TRb), THRB (gene 7068) (UniProt P10828); test: ATG_hTRb_XSP2: Attagene TRANS-FACTORIAL Multi-Species (XSP2) HepG2 Assay for human Thyroid hormone Receptor beta (TRb) (AID 2283840);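 further: actives raise reporter mRNA so potency reflects agonist-like gain of signal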
Chain of human Thyroid hormone Receptor beta (TRb), THRB (gene 7068) (P10828 whole entry, looked up): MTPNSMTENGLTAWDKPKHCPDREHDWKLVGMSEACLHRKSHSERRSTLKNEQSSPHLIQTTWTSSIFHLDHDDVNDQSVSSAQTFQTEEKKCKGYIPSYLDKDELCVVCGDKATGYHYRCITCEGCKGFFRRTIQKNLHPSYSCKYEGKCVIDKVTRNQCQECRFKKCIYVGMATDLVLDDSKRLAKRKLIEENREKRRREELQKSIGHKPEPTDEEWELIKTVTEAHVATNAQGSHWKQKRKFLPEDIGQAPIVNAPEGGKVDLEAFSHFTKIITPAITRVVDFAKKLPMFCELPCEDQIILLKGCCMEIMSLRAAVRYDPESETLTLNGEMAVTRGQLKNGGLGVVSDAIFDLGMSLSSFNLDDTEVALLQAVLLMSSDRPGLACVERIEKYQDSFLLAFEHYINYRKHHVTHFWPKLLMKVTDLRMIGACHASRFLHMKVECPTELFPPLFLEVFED
Method in brief: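 Gain-of-signal reporter transcription, referenced to DMSO, was measured in transiently transfected HepG2 after 24 h exposure; labeled RT-PCR products were resolved by capillary electrophoresis. Assay medium included 3 nM 6-alpha-fluorotestosterone and 1.5 nM norgestrel.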

[16] = ATG_M_32_XSP2: Attagene TRANS-FACTORIAL Multi-Species (XSP2) HepG2 Assay for M19 Transcription Factor (Internal Marker) (AID 2283826)
Method in brief: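 An internal background marker among multiplexed transfected reporters in HepG2 liver cells was measured 24 h after dosing. Androgen receptor stimulation came from 3 nM 6-alpha-fluorotestosterone and 1.5 nM norgestrel.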

[17] = CEETOX_H295R_OHPREG_noMTC: CeeTox H295R High-throughput Steroidogenesis Assay for OH-Pregnenolone (OHPREG), maximum tolerated concentration (MTC) filtered results only (AID 2283912; active means hit-call score of the fitted dose curve at least 0.9, where 1 is the maximum; inactive means score below 0.9); conditions: actives raise or lower the signal
Method in brief: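 H295R; 10 uM forskolin 48 h pre-stim; test cpd in DMSO (0.1% final) 48 h; media MTBE-extracted, HPLC-MS/MS for OH-pregnenolone; bidirectional fit vs DMSO; no MTC (MTT) filtering.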

[18] = CEETOX_H295R_OHPROG_noMTC: CeeTox H295R High-throughput Steroidogenesis Assay for OH-Progesterone (OHPROG), maximum tolerated concentration (MTC) filtered results only (AID 2283914; active means hit-call score of the fitted dose curve at least 0.9, where 1 is the maximum; inactive means score below 0.9); conditions: actives raise or lower the signal
Method in brief: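 Medium hormone measured by reverse-phase C18 HPLC with positive electrospray MS/MS after MTBE liquid-liquid extraction. Cells had 48 h forskolin (10 uM) prestimulation, then 48 h chemical dosing. Gain or loss of signal fitted relative to DMSO baseline.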

[19] = CEETOX_H295R_ANDR_noMTC: CeeTox H295R High-throughput Steroidogenesis Assay for Androstenedione (ANDR), maximum tolerated concentration (MTC) filtered results only (AID 2283915; active means hit-call score of the fitted dose curve at least 0.9, where 1 is the maximum; inactive means score below 0.9); conditions: actives raise or lower the signal
Method in brief: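 Androstenedione secreted into medium was measured by LC-MS/MS after MTBE extraction. Human adrenal H295R cells received 10 uM forskolin for 48 h before 48 h chemical exposure (0.1% DMSO). Gain or loss fitted against DMSO, including concentrations above the MTT-derived MTC.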

[20] = ATG_XTT_Cytotoxicity_XSP2: Cytotoxicity Assessment in the Attagene TRANS-FACTORIAL Multi-Species (XSP2) HepG2 Assay (AID 2283837)
Method in brief: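 XTT-based cell number read-out in human HepG2 liver cells carrying transfected reporter units, measured 24 h after chemical dosing. Activity is signal loss versus DMSO baseline.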

Measured: AC50

Cc1ccc(N=CN(C)C=Nc2ccc(C)cc2C)c(C)c1
inactive: [1] | [2]

O=C1C2CC=CCC2C(=O)N1SC(Cl)(Cl)Cl (stereo not given)
inactive: [2]
active: [1] 36 µM

CC(C)N1C(=O)N(c2ccccc2)CSC1=NC(C)(C)C
active: [1] 27.8 µM | [2] 40.8 µM

Clc1cccc(C(Cl)(Cl)Cl)n1
inactive: [1] | [2]

O=C(Nc1ccccc1-c1ccc(Cl)cc1)c1cccnc1Cl
inactive: [1] | [2]

COP(=S)(OC)Oc1ccc([N+](=O)[O-])c(C)c1
active: [3] 32.5 µM | [4] 85.1 µM | [5] 55.8 µM | [6] 31.3 µM | [7] 4.6 µM
not listed: [16] | [17] | [18] | [19] | [20]
inactive: all other assays above

CC1(C)CCC(=Cc2ccc(Cl)cc2)C1(O)Cn1cncn1 (stereo not given)
active: [3] 13.4 µM | [4] 63 µM | [7] 6.24 µM
not listed: [1] | [2] | [11] | [17] | [18] | [19] | [20]
inactive: all other assays above

CO/N=C(/C1=NOCCO1)c1ccccc1Oc1ncnc(Oc2ccccc2Cl)c1F
active: [1] 9.92 µM | [2] 10.9 µM

CCOc1cc(C(C)(C)C)ccc1C1COC(c2c(F)cccc2F)=N1 (stereo not given)
inactive: [2]
active: [1] 1.21 µM

COC(=O)c1c(C(F)F)nc(C(F)(F)F)c(C2=NCCS2)c1CC(C)C
inactive: [1] | [2] | [17] | [19]
active: [18] 7.98 µM

OC(c1ccc(Cl)cc1)(c1ccc(Cl)cc1)C(Cl)(Cl)Cl
active: [1] 30.2 µM | [2] 50 µM

COP(=S)(OC)SCn1nnc2ccccc2c1=O
inactive: [3] | [4] | [7] | [9] | [10] | [11] | [12] | [20] | [13] | [14] | [15] | [1] | [2]
active: [3] 24.7 µM | [5] 93.7 µM and 23.2 µM | [6] 51.6 µM and 32.6 µM

CCN(CC)c1nc(C)cc(OP(=S)(OC)OC)n1
inactive: [1] | [2]

CCOC(=O)C(C)OC(=O)c1cc(Oc2ccc(C(F)(F)F)cc2Cl)ccc1[N+](=O)[O-] (stereo not given)
inactive: [1] | [2]

CCOP(=S)(OCC)Oc1nc(Cl)n(C(C)C)n1
inactive: [1] | [2]

CC1(C)C(C(=O)OC(C#N)c2cccc(Oc3ccccc3)c2)C1(C)C (stereo not given)
inactive: [1] | [2]

CC(C)Oc1cccc(NC(=O)c2ccccc2C(F)(F)F)c1
inactive: [1] | [2]

CCCCOCN(C(=O)CCl)c1c(CC)cccc1CC
inactive: [1] | [2]

CC(C)NC(=O)N1CC(=O)N(c2cc(Cl)cc(Cl)c2)C1=O
inactive: [16] | [4] | [8] | [9] | [10] | [11] | [12] | [13] | [14]
active: [3] 6.97 µM | [5] 33.2 µM | [6] 40.6 µM | [7] 6.7 µM
